Assay [1] deals with T1, RSK2(Kin.Dom.1-N-terminal).
T1 construct: gene RPS6KA3
The conditions noted are these: concentration: 1 μM, replicates: in singlicate, n = 1.

In assay [2] the test system is T2, RSK2(Kin.Dom.2-C-terminal).
T2 construct: gene RPS6KA3
Conditions: concentration: 1 μM, replicates: in singlicate, n = 1.

Assay [3] deals with T3, RSK3(Kin.Dom.1-N-terminal).
T3 construct: gene RPS6KA2
Conditions: concentration: 1 μM, replicates: in singlicate, n = 1.

The test system of assay [4] is T4, RSK3(Kin.Dom.2-C-terminal).
T4 construct: gene RPS6KA2
Conditions: concentration: 1 μM, replicates: in singlicate, n = 1.

Assay [5] has as its system T5, RSK4(Kin.Dom.1-N-terminal).
T5 construct: gene RPS6KA6
The conditions noted are these: concentration: 1 μM, replicates: in singlicate, n = 1.

Assay [6] deals with T6, RSK4(Kin.Dom.2-C-terminal).
T6 construct: gene RPS6KA6
The conditions noted are these: concentration: 1 μM, replicates: in singlicate, n = 1.

The next assay has as its system S6K1. Conditions: concentration: 1 μM, replicates: in singlicate, n = 1.
The next assay relates to SBK1. The conditions noted are these: concentration: 1 μM, replicates: in singlicate, n = 1.
For the next assay, the system named is SGK2. Conditions: concentration: 1 μM, replicates: in singlicate; n = 1.
The subject of the next assay is SGK3. Conditions: concentration: 1 μM, replicates: in singlicate, n = 1.
For a further assay, the system named is SGK. The conditions noted are these: concentration: 1 μM, replicates: in singlicate, n = 1.
The test system of the next assay is SIK2. The conditions noted are these: concentration: 1 μM, replicates: in singlicate, n = 1.
The subject of the next assay is SIK. Conditions: concentration: 1 μM, replicates: in singlicate, n = 1.
The next assay concerns SLK. The conditions noted are these: concentration: 1 μM, replicates: in singlicate, n = 1.
Another assay deals with T7, SNARK.
T7 construct: gene NUAK2
Conditions: concentration: 1 μM, replicates: in singlicate, n = 1.

A further assay concerns SNRK. Conditions: concentration: 1 μM, replicates: in singlicate, n = 1.
In a further assay the test system is SRC. Conditions: concentration: 1 μM, replicates: in singlicate, n = 1.
For a further assay, the system named is SRMS. The conditions noted are these: concentration: 1 μM, replicates: in singlicate, n = 1.
In the next assay the test system is SRPK1. The conditions noted are these: concentration: 1 μM, replicates: in singlicate, n = 1.
Another assay has as its system SRPK2. The conditions noted are these: concentration: 1 μM, replicates: in singlicate, n = 1.

This is an account of results in publication PMC5540273 (PLoS ONE, 2017).

“And” between values parts separate entries of the source, which are not always exact repeats. Equal values may be shown once. Read-outs that look alike come from different tables or passages of the source.
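Further: KINOMEscan kinase panel screen.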

As for `Fc1ccc(-c2nn3c(OCC(F)(F)F)cccc3c2-c2ccncc2)cc1` [GW514784], the “%Inh” value in assay [1] amounted to 0%; in assay [2], 0%; in assay [3] it was 3%; in assay [4], 8%; in assay [5] it was 0%; in [6] it was 89%. The “%Inh” value came to 0% with S6K1; 2% in the assay on SBK1; 9% in the assay on SGK2; 0% with SGK3; 15% with SGK; 0% in the assay on SIK2. The “%Inh” value with SIK, with SLK, in the assay on SNARK, in the assay on SNRK, in the assay with SRC and in the assay on SRMS was 0% throughout. The “%Inh” value with SRPK1 stood at 29%; in the assay with SRPK2, 0%.

Turning to `CNc1ncnc2[nH]ncc12` [SKF-18355], the “%Inh” value in [1] was 46%; in [2], 0%; in assay [3], 5%; in [4], 22%; in [5], 16%; in [6], 0%. Also, the “%Inh” value in the assay with S6K1 was 24%; in the assay on SBK1 it was 0%; with SGK2, 0%; in the assay with SGK3, 0%; with SGK, 6%; with SIK2 it was 0%. The “%Inh” value stood at 0% in the assay with SIK; 10% in the assay on SLK; 0% in the assay on SNARK; 0% in the assay on SNRK; 17% with SRC; 22% with SRMS. Besides, the “%Inh” value with SRPK1 and in the assay on SRPK2 was 0% throughout.

`Cc1nnc(-c2ccc(C)c(-c3ccc(C(=O)Nc4ccc(NS(C)(=O)=O)cc4)cc3)c2)o1` [GW702865]: the “%Inh” value in assay [1], in assay [2], in assay [3], in assay [4], in assay [5] and in assay [6] was 0% throughout. Further, the “%Inh” value was 0% with S6K1; 0% with SBK1; 0% in the assay with SGK2; 4% in the assay on SGK3; 2% with SGK; 0% in the assay with SIK2. The “%Inh” value in the assay on SIK came out at 0%; with SLK it was 0%; with SNARK it was 1%; in the assay with SNRK, 0%; with SRC, 0%; in the assay on SRMS it was 2%. The “%Inh” value with SRPK1 is recorded as 23%; in the assay with SRPK2, 34%.

In the case of `CCn1cnc2c(N)ncnc21` [GW345098], the “%Inh” value in [1] was determined as 0%; in assay [2] it was 14%; in assay [3], 0%; in [4] it was 24%; in assay [5] it was 0%; in assay [6] it was 26%. For the same compound, the “%Inh” value in the assay on S6K1 came to 17%; in the assay on SBK1, 0%; with SGK2, 22%; with SGK3, 0%; in the assay with SGK, 25%; in the assay with SIK2 it was 2%. The “%Inh” value with SIK worked out at 19%; with SLK, 18%; in the assay on SNARK it was 0%; with SNRK, 0%; in the assay with SRC it was 20%; in the assay on SRMS, 12%. Besides, the “%Inh” value in the assay on SRPK1 came to 24%; in the assay on SRPK2, 19%.

Consider `CC(C)(C)n1cnc2c(N)ncnc21` [SKF-97359], for which the “%Inh” value in assay [1] is given as 0%; in assay [2] it was 18%; in assay [3] it was 2%; in assay [4], 18%; in assay [5] it was 0%; in [6], 46%. In addition, the “%Inh” value stood at 5% in the assay with S6K1; 0% in the assay on SBK1; 0% in the assay on SGK2; 0% in the assay on SGK3; 0% in the assay on SGK; 0% in the assay on SIK2. Further, the “%Inh” value with SIK, in the assay on SLK, in the assay on SNARK, in the assay on SNRK, in the assay on SRC and in the assay on SRMS was 0% each time. The “%Inh” value was found to be 0% with SRPK1 and 36% with SRPK2.

`CN(C(=O)c1ccc(-c2cc(-c3c[nH]nc3-c3ccccn3)ccn2)cc1)C1CCOCC1` [GW810083]: the “%Inh” value stood at 6% in assay [1]; 20% in assay [2]; 0% in assay [3]; 16% in assay [4]; 0% in assay [5]; 53% in assay [6]. In addition, the “%Inh” value is on record as 0% in the assay with S6K1; 0% in the assay on SBK1; 8% in the assay with SGK2; 0% in the assay on SGK3; 18% in the assay with SGK; 0% in the assay with SIK2. Also, the “%Inh” value in the assay on SIK, with SLK, in the assay with SNARK, in the assay on SNRK, in the assay on SRC and in the assay with SRMS was 0% in each case. The “%Inh” value came to 0% in the assay on SRPK1 and 14% in the assay with SRPK2.

As to `O=c1cc(N2CCOCC2)nc2n(Cc3cccc(Cl)c3Cl)c(C3CC3)nn12` [GSK2358994], the “%Inh” value in [1] stood at 0%; in assay [2], 18%; in assay [3], 0%; in assay [4], 17%; in assay [5], 0%; in assay [6], 21%. In addition, the “%Inh” value with S6K1 stood at 15%; with SBK1 it was 0%; in the assay on SGK2, 20%; in the assay with SGK3, 0%; with SGK, 30%; in the assay on SIK2, 0%. For the same compound, the “%Inh” value in the assay on SIK came out at 0%; in the assay with SLK, 46%; with SNARK it was 0%; with SNRK it was 0%; in the assay on SRC, 22%; with SRMS it was 0%. Further, the “%Inh” value was 17% in the assay with SRPK1 and 0% with SRPK2.

On to `Cl.Nc1ncnc2occ(-c3ccc(NC(=O)Nc4cc(C(F)(F)F)ccc4F)cc3)c12` [SB-707548], for which the “%Inh” value was determined as 25% in assay [1]; 27% in [2]; 67% in [3]; 77% in [4]; 0% in assay [5]; 39% in assay [6]. For the same compound, the “%Inh” value was found to be 81% in the assay with S6K1; 2% in the assay on SBK1; 9% with SGK2; 19% in the assay with SGK3; 0% with SGK; 0% with SIK2. In addition, the “%Inh” value with SIK stood at 0%; with SLK, 98%; with SNARK it was 0%; with SNRK it was 0%; in the assay with SRC it was 30%; in the assay on SRMS, 4%. Also, the “%Inh” value with SRPK1 stood at 50%; with SRPK2, 40%.

Take `Cl.Cl.Cl.Fc1ccc(-c2ncn(C3CCNCC3)c2-c2ccnc(Nc3ccccc3)n2)cc1` [SB-238039]: the “%Inh” value was 41% and 35% in [1] (1 µM); 16% and 0% in assay [2] (1 µM); 0% and 15% in assay [3] (1 µM); 18% and 32% in assay [4] (1 µM); 19% and 0% in [5] (1 µM); 88% and 80% in assay [6] (1 µM). Besides, the “%Inh” value in the assay with S6K1 (1 µM) was 5% and 0%; with SBK1 (1 µM), 36% and 0%; in the assay with SGK3 (1 µM) it was 8% and 12%; in the assay on SGK (1 µM), 41% and 0%; with SIK2 (1 µM), 65% and 46%; in the assay with SIK (1 µM) it was 1% and 4%. Besides, the “%Inh” value was 28% and 0% with SLK (1 µM); 9% and 0% in the assay on SNARK (1 µM); 0% and 10% in the assay with SNRK (1 µM); 0% and 4% in the assay with SRC (1 µM); 29% and 0% in the assay with SRMS (1 µM); 7% and 0% with SRPK1 (1 µM). For the same compound, in the assay on SRPK2 (1 µM), the “%Inh” value was 7% and 0%.
